# Test results reported in the supplement of paper PMC8728848.
# Shown is part of a subset that was picked to be rich in the strongest signals.
# B1: SrpA (Streptococcus sanguis) (protein)
# chain: SSKSESTVNSQSASSETNRSSTNNGSTSSSSETARVRKRRATDTTPPTITVPSDIIAYRGEEFEFYFEITDDSGQVKNIELSTFGKPLGLNWLEYSEDNFNVPGNATSDNPLRVRVHGTVPLNEPIPADKNRAQFTRTIRAWDAAGNVSSNITFVIKYRAQTDKYNPADPTITYVDRLSSLSPSEKNAVEAAVRAANPQIPAAARITVSANGTVTITYPDSSTDTITANRVVKDLASSRSALT
# Key:
# Test in all cases: glycan array binding signal (z-score within array); higher = stronger binding
# Details in all cases: glycan notation: IUPAC condensed, linker removed
# [1] = biological target: Fuc(a1-2)Gal(b1-4)GlcNAc(b1-3)Gal(b1-4)GlcNAc
# In short: (§1)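 Glycan array data were curated from 3228 arrays in the Consortium for Functional Glycomics database and kept only where the protein sequence was available. Glycan names were converted to IUPAC-condensed notation, and columns mapping to the same glycan were averaged. The binding signal is a within-array Z-score, averaged across arrays of the same protein sequence at different concentrations or buffers and across linkers. Negative Z-scores can be read as non-binding.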
# [2] = biological target: Fuc(a1-2)Gal(b1-4)GlcNAc(b1-3)Gal(b1-4)GlcNAc(b1-3)Gal(b1-4)GlcNAc
# In short: as §1
# [3] = biological target: Fuc(a1-2)[Gal(a1-3)]Gal
# In short: as §1
# [4] = biological target: Fuc(a1-3)[Gal(b1-4)]GlcNAc(b1-3)Gal(b1-3)[Fuc(a1-4)]GlcNAc
# In short: as §1
# [5] = biological target: Fuc(a1-3)[GalNAc(b1-4)]GlcNAc
# In short: as §1
# [6] = biological target: Gal(a1-3)Gal(b1-4)Glc
# In short: as §1
# [7] = biological target: Gal(a1-3)GalNAc
# In short: as §1
# [8] = biological target: Gal(b1-3)GalNAc(b1-4)[Neu5Ac(a2-3)]Gal(b1-4)Glc
# In short: as §1
# [9] = biological target: Gal(b1-4)GlcNAc(b1-6)GalNAc
# In short: as §1
# [10] = biological target: Gal3S(b1-3)GlcNAc
# In short: as §1
# [11] = biological target: GalNAc(b1-3)Gal(a1-4)Gal(b1-4)GlcNAc
# In short: as §1
# [12] = biological target: GlcNAc(b1-3)Gal(b1-3)GalNAc
# In short: as §1
# [13] = biological target: GlcNAc(b1-3)Gal(b1-4)GlcNAc
# In short: as §1
# [14] = biological target: GlcNAc(b1-3)[GlcNAc(b1-4)][GlcNAc(b1-6)]GlcNAc
# In short: as §1
# [15] = biological target: Kdn(a2-3)Gal(b1-3)GlcNAc
# In short: as §1
# [16] = biological target: Man(a1-2)Man(a1-3)[Man(a1-2)Man(a1-6)]Man
# In short: as §1
# [17] = biological target: Man(a1-2)Man(a1-3)[Man(a1-2)Man(a1-6)]Man(a1-6)[Man(a1-2)Man(a1-2)Man(a1-3)]Man(b1-4)GlcNAc(b1-4)GlcNAc
# In short: as §1
# [18] = biological target: Man(a1-3)[Man(a1-6)]Man(a1-6)[Man(a1-3)]Man(b1-4)GlcNAc(b1-4)GlcNAc
# In short: as §1
# [19] = biological target: Man(a1-3)[Man(a1-6)]Man(b1-4)GlcNAc(b1-4)GlcNAc
# In short: as §1
# [20] = biological target: Neu5Ac(a2-3)Gal(b1-3)GalNAc(b1-4)[Neu5Ac(a2-3)]Gal(b1-4)Glc
# In short: as §1
# [21] = biological target: Neu5Ac(a2-3)[Neu5Ac(a2-6)]GalNAc
# In short: as §1
# [22] = biological target: Neu5Ac(a2-6)GalNAc
# In short: as §1
# [23] = biological target: Neu5Ac(a2-8)Neu5Ac(a2-8)Neu5Ac
# In short: as §1
# [24] = biological target: Neu5Ac(a2-8)Neu5Ac(a2-8)Neu5Ac(a2-3)[GalNAc(b1-4)]Gal(b1-4)Glc
# In short: as §1
# [25] = biological target: Neu5Ac(a2-8)Neu5Ac(a2-8)Neu5Ac(a2-8)Neu5Ac(a2-3)[GalNAc(b1-4)]Gal(b1-4)Glc
# In short: as §1
# [26] = biological target: Neu5Gc(a2-3)Gal(b1-4)GlcNAc
# In short: as §1
binder,measurement,setting,value
B1,glycan array binding signal (z-score),[1],-0.109
same,glycan array binding signal (z-score),[2],2.25
same,glycan array binding signal (z-score),[3],0.762
same,glycan array binding signal (z-score),[4],-0.157
same,glycan array binding signal (z-score),[5],-0.159
same,glycan array binding signal (z-score),[6],0.291
same,glycan array binding signal (z-score),[7],-0.317
same,glycan array binding signal (z-score),[8],-0.532
same,glycan array binding signal (z-score),[9],-0.04
same,glycan array binding signal (z-score),[10],0.646
same,glycan array binding signal (z-score),[11],-0.265
same,glycan array binding signal (z-score),[12],1.6
same,glycan array binding signal (z-score),[13],-0.543
same,glycan array binding signal (z-score),[14],-0.657
same,glycan array binding signal (z-score),[15],0.272
same,glycan array binding signal (z-score),[16],-0.848
same,glycan array binding signal (z-score),[17],-0.332
same,glycan array binding signal (z-score),[18],1.57
same,glycan array binding signal (z-score),[19],-0.474
same,glycan array binding signal (z-score),[20],-0.383
same,glycan array binding signal (z-score),[21],-0.566
same,glycan array binding signal (z-score),[22],5.01
same,glycan array binding signal (z-score),[23],-0.629
same,glycan array binding signal (z-score),[24],-0.901
same,glycan array binding signal (z-score),[25],2.24
same,glycan array binding signal (z-score),[26],-0.45
